# Source: PubChem BioAssay AID488859 (Sanford-Burnham Center for Chemical Genomics, 2010)
# In all, about 1,400 compounds went through this assay and about 970 (69%) were called active. Another 5% or so got no clear call; they are omitted. Cut-off read from the data, not from the text of the source: active = inhibition above about 45%; inconclusive = no clear call, values can overlap the other calls; inactive = below that. The set was probably picked from earlier hits. The list is a sample of the results.
# Biological target: Ubiquitin-conjugating enzyme E2 N (Homo sapiens) (UniProt P61088)
# Assay: UBC13 polyubiquitination inhibitors, single-point retest, confirmation, biochemical, TR-FRET, single concentration (AID 488859)
# Conditions: at 10 µM, active compounds read high
# Ubiquitin-conjugating enzyme E2 N (Homo sapiens), sequence (P61088 whole entry, looked up): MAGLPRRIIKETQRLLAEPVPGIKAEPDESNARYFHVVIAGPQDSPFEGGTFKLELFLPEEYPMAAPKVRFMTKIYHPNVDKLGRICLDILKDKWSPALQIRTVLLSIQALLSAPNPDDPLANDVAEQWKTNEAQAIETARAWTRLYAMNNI
row,SMILES,inhibition
1,CNCC(O)c1cc(F)c(OCc2ccccc2)c(OCc2ccccc2)c1F (stereo unspecified),50.4% (active)
